# TDP1 cell CPT = qHTS for Inhibitors of human tyrosyl-DNA phosphodiesterase 1 (TDP1): qHTS in cells in presence of CPT; chicken DT40 Tdp1-/-;hTDP1 cells + 20 nM CPT, ATP luminescence, 48 h; Potency, µM (top dose mostly 46.2 µM), for inactives: at the top dose activity change, negative = growth inhibition, usual class: inhibitors; 420,000 compounds, 12% hits; AID 686979, 2013; note: % is set by controls: 0 for no effect and ±100 for the full control effect; nearly all actives have a fitted effect of over 55% in size
#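 Chicken DT40 Tdp1-/- cells complemented with human TDP1, 400 cells/well, exposed to compounds plus 20 nM camptothecin for at least 48 h at 37 C; viability read as ATP content by CellTiter-Glo luminescence.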
# DT40 TDP1 no CPT = qHTS for Inhibitors of human tyrosyl-DNA phosphodiesterase 1 (TDP1): qHTS in cells in absence of CPT; DT40 Tdp1-/- hTDP1 cells, no CPT, ATP luminescence, 48 h; Potency, µM (top dose mostly 46.2 µM), for the others: at the highest dose activity change, negative = growth inhibition, most hits filed as inhibitors; 420,000 compounds, 15% hits; note: % is set by controls: 0 for no effect and ±100 for the full control effect; nearly all actives have a fitted effect of over 55% in size
#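 Chicken DT40 Tdp1-/- cells stably complemented with human TDP1 were seeded at 400 cells/well with DMSO in place of 20 nM camptothecin. After compound pinning, cells grew at least 48 hr at 37 °C; viability read by CellTiter-Glo luminescence.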
# ClpP mod = qHTS Assay for Activators of ClpP | purified B. subtilis ClpP, FRET peptide cleavage, 20 min | Potency, µM (top dose mostly 57.5 µM), inactives show top-dose activity change, negative = active | 340,000 compounds, 1.9% hits | AID 651965, 2013 | ATP-dependent Clp protease proteolytic subunit (Bacillus subtilis (strain 168)), P80244; active = well fitted falling curve with a large enough effect; inconclusive = small, poorly fitted or top-dose-only effect; inactive = no such curve, though single readings can be large or run the other way; note: the source files actives as falling curves though it sought activators and does not explain the sign; nearly all actives have a fitted effect of over 65% in size
#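 Buffer: 100 mM Tris/HCl pH8, 100 mM KCl, 0.05% low protease BSA, 2.5% glycerol, 0.01% Tween-20. ClpP 10 microg/mL final; 20 min RT; delta FRET normalized to ADEP and DMSO controls.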
# TDP1 inh = qHTS Assay for Inhibitors of Tyrosyl-DNA Phosphodiesterase (TDP1). 350,000 compounds, 0.28% hits. Potency, µM (titrated, usually from 130 µM), for the others: at the top dose activity change, negative = inhibition, most hits filed as inhibitors. recombinant TDP1, AlphaScreen DNA substrate cleavage. Tyrosyl-DNA phosphodiesterase 1 (Homo sapiens), Q9NUW8; note: % is set by controls: 0 for no effect and ±100 for the full control effect; nearly all actives have a fitted effect of over 40% in size
# Target sequence (Q9NUW8 whole entry, looked up): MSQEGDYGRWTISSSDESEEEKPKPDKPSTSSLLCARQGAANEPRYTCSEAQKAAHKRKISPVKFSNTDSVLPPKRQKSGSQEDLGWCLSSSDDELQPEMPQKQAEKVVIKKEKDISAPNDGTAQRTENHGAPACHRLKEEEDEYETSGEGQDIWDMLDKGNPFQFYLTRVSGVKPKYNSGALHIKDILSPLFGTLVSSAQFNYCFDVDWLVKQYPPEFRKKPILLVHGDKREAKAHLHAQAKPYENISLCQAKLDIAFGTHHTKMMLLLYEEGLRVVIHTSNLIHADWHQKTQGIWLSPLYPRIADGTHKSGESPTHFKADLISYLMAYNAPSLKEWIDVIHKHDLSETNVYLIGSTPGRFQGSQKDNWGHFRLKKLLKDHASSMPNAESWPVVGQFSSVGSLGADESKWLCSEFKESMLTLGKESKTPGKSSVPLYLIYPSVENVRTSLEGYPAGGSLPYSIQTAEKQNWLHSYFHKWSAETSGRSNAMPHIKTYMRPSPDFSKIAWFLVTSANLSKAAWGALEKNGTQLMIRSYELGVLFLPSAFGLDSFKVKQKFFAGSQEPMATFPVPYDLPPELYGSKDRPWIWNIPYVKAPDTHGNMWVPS
#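 Here, a 5' biotin and 3' phosphotyrosine-FITC DNA oligonucleotide reports Tdp1 activity: intact substrate bridges AlphaScreen beads, while cleavage leaves a 3' phosphate and drops signal. All incubations at room temperature.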
# * hit, by the source's call; ? = inconclusive; . = not tested or not shown; ! = a repeat was not active; [ ] = another dose, or the depositor's remark. Rows were chosen to be rich in hits. Some 17% of all compounds tested hit in one or more screens of this group. Unless noted, calls come from the whole dose curve; as a rule, active = well fitted curve in the direction sought with a large enough effect; inconclusive = small, poorly fitted or top-dose-only effect, or another doubt; inactive = no such curve, though single readings can be large; an effect the other way counts as inactive or inconclusive. Potency is the fitted concentration of half-maximal effect.
SMILES,TDP1 cell CPT,DT40 TDP1 no CPT,ClpP mod,TDP1 inh
O=C(Nc1ccc2c(c1)OCO2)c1cc(C2CCCN(C(=O)CCc3ccccc3)C2)on1 (stereo not given),21µM*,?,-2%,.
NCCNc1ccc([N+](=O)[O-])c(Sc2nc3ccccc3[nH]2)c1,?,16µM*,-4%,3%
COc1ccc(CCNC(=O)Cn2c(=O)n(-c3ccc(F)cc3F)c(=O)c3sccc32)cc1OC,?,?,.,2%
CC(=O)N1C(=O)C(=C2C=C(C)OC(C)=C2)c2ccccc21,?,?,3%,8%
O=C(NC1CCN(Cc2ccccc2)CC1)c1ccccc1Cl,0%,0%,0%,.
Cc1nc(-c2ccc(S(=O)(=O)Nc3ccc(OC(F)(F)F)cc3)cc2)co1,?,?,2%,8%
CCc1nc2c(OCC(=O)C(C)(C)C)cccn2c1N(C)C(=O)COc1ccccc1,-23%,-2%,-4%,.
Cc1oc2c(C)c3oc(=O)c(CCC(=O)N4C[C@H]5C[C@@H](C4)c4cccc(=O)n4C5)c(C)c3cc2c1C,?,?,-21%,.
c1ccc2c(c1)oc1c(Nc3ccc4c(c3)OCO4)ncnc12,-22%,-21%,-4%,0%
c1ccc(CSc2nc3ncccc3[nH]2)cc1,-8%,?,-5%,7%
N=C(N)SCCc1cccc(CCSC(=N)N)c1,16µM*,16µM*,2%,11%[56.1 µM]
COc1ccc(OC)c(NC2=C(c3ccccc3)C(=O)c3ccccc32)c1,1.5µM*,1µM*,-18%,12%
CN(CC(=O)Nc1ccc(F)c(F)c1F)C(=O)C1CCCC1,-3%,-5%,-1%,1%
Cc1c(C(=O)NCc2ccccc2)sc(=O)n1Cc1ccccc1F,?,?,0%,.
CCOCCn1c(CN2CCN(c3cccc(Cl)c3)CC2)nc2c1c(=O)n(C)c(=O)n2C,7.3µM*,5.2µM*,-2%,0%
C/C(=N\NC(=O)c1ccccc1OCc1ccc(F)cc1)c1ccccn1,4.6µM*,5.2µM*,2%,2%
COc1ccc(/C=c2\[nH]c(=O)/c(=C/c3ccc(OC)c(OC)c3)[nH]c2=O)cc1OC,-1%,-23%,1%,.
CCOC(=O)CSc1cc(CS(=O)c2ccc(Cl)cc2)nc(-c2ccccc2)n1 (stereo not given),?,?,-1%,2%
COc1ccccc1-c1sc2ccccc2c1-c1ccc2c(c1)OCO2,23µM*,?,?,.
COc1cc(CN2CCNC(=O)C2CC(=O)N2CCc3ccccc3C2)cc(OC)c1 (stereo not given),-14%,-27%,-3%,7%
NC1=NC(c2cccc(Cl)c2)n2c(nc3ccccc32)N1 (stereo not given),3%,-21%,-3%,3%
COc1cccc([C@@H]2Oc3ccc(Br)cc3C(=O)[C@H]2OC(=O)NCCOc2ccccc2)c1,.,.,.,7%
O=C(Nc1ccccc1)c1nc[nH]c1C(=O)Nc1ccccc1F,?,12µM*,20%,.
COc1ccc2ncc3c(-c4ccc(C)c(C)c4)nn(CC(=O)NC4CCCCC4)c3c2c1,8.2µM*,12µM*,-3%,8%
CC1(C)[C@@H]2CC[C@@]1(C)C(=O)C2,8.4µM*!,3.3µM*!,.,9%[56.1 µM]
SMILES,TDP1 cell CPT,DT40 TDP1 no CPT,ClpP mod,TDP1 inh
C(=C1c2ccccc2-c2ccccc21)c1ccccn1,?,13µM*,2%,.
Cc1ccc(C(=O)N2CCc3cc(CNC(=O)c4ccccc4F)ccc32)cc1,?,21µM*,-2%,5%
Cc1ccc(NC(=O)c2c(NC(=O)Cc3ccccc3)sc3c2CCCC3)cc1,?,?,22µM*,-1%[12.3 µM]
Cc1coc2cc3oc(=O)c(CC(=O)NCc4cccc(Cl)c4)c(C)c3cc12,?,21µM*,4%,0%
CCOC(=O)c1cnc2ccc(C(=O)OC)cc2c1Nc1ccc(OCc2ccccc2Cl)cc1,-12%,?,-5%,.
CC(=O)Nc1ccc(Nc2nnc(-c3ccc(C)c(S(N)(=O)=O)c3)c3ccccc23)cc1,-13%,0%,-4%,.
Cc1c(Cl)cccc1NC(=O)c1ccc2c(c1)nnn2C1CCCC1,2.6µM*,2.6µM*,-4%,0%
CCOC(=O)c1c(NC(=O)Cn2nnc3ccccc32)sc2c1CCC(C)C2 (stereo not given),23µM*,23µM*,-21%,1%
Oc1ccccc1CNc1ccc(OC(F)(F)F)cc1,-25%,?,.,3%
COc1ccc(NC2CCCN(C(=O)CCCn3cncn3)C2)cc1OC (stereo not given),-13%,7%,.,2%
C/C=C/C1=Cc2ccccc2C(CC(=O)OC)N1C(=O)OC (stereo not given),.,.,.,-2%[12.3 µM]
C[C@@H](c1ccccc1)N1C[C@@H](COCc2ccccc2)Oc2cc(N3CC[C@@H](O)C3)ccc2S1(=O)=O,?,?,-14%,.
Cc1ccc(NC(=O)CCNS(=O)(=O)c2ccc3c(c2)CCCC(=O)N3)cc1,.,.,-12%,-2%
O=C1[C@H]2[C@@H](c3ccc(F)cc3)N3C(=O)N(c4cccc(Cl)c4)C(=O)[C@@]3(Cc3ccc(Cl)cc3)[C@H]2C(=O)N1C1CCCCC1,16µM*,?,-1%,.
CC[C@H](C)NC(=O)CCCc1nnc2n(CCC(C)C)c(=O)c3sccc3n12,-26%,?,?,-8%
CCN(Cc1ccccc1)C(=O)c1cccc(S(=O)(=O)N2CCN(c3ccccc3)CC2)c1,16µM*,21µM*,0%,-1%
CC(=O)c1cccc(NC(=O)Nc2ccc3c(c2)N(C)C(=O)CS3)c1,16µM*,16µM*,-1%,6%
COC(=O)c1c(C)[nH]c(C(=O)OC(C)C(=O)N(C)C2CCCCC2)c1C (stereo not given),?,16µM*,-2%,.
CN(C)CCNS(=O)(=O)c1ccc(N2CCc3ccccc32)c([N+](=O)[O-])c1,16µM*,26µM*,.,19%
O=C(CSc1nc2c([nH]c3ccccc32)c(=O)n1-c1cccc(Cl)c1)N1CCOCC1,18µM*!,15µM*!,?,-3%
O=C(N/N=C/c1ccc([N+](=O)[O-])o1)c1cc(-c2ccc(-c3ccccc3)cc2)nc2ccccc12,4.1µM*,0.46µM*,.,-2%
CSc1ccc(/C=C/c2ccc3cccc(O)c3n2)cc1,16µM*,21µM*,.,5%
